# PubChem BioAssay AID686978 (National Center for Advancing Translational Sciences (NCATS), 2013)
# About 64,000 (15%) of roughly 420,000 compounds were called active. Not shown: some 27% with an inconclusive outcome. Calls follow the shape of the dose curve; as a rule, active = well fitted inhibition curve with a large enough effect; inconclusive = small, poorly fitted or top-dose-only effect; inactive = flat fitted curve, though single readings scatter. A selection follows.
# Experiment: qHTS for Inhibitors of human tyrosyl-DNA phosphodiesterase 1 (TDP1): qHTS in cells in absence of CPT; also: nearly all actives have a fitted effect of over 55% in size
# Conditions: DT40 Tdp1-/- hTDP1 cells, no CPT, ATP luminescence, 48 h; activity change, negative = growth inhibition: at 46.2 µM (top of the series)
# Outline: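 Stably hTDP1-transfected Tdp1-null chicken DT40 cells were treated with library compounds minus camptothecin and grown for at least 48 hr at 37 °C, after which cellular ATP was quantified by luminescence.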
# % is scaled to controls: 0 for no effect and ±100 for the full control effect; potency is read from the fitted curve at half-maximal effect.
SMILES,"activity change, negative = growth inhibition",Potency
Cc1cc(C)c(NC(=O)c2cc3sc(Cl)cc3n2C)c(C)c1,-14.2% (inactive),–
COc1ccccc1N=C(C)C1=C(O)COC1=O,11.5% (inactive),–
O=C(c1ccncc1)N1CCN(S(=O)(=O)c2cccc([N+](=O)[O-])c2)CC1,2.95% (inactive),–
CN(NC(=O)c1ccccc1)c1nc2ccccc2nc1C(F)(F)F,–,7.31 µM (active)
O=C(N/N=C/c1cccc(O)c1)c1cc2c(ccc3ccccc32)o1,-11.2% (inactive),–
Cc1c(Cl)cccc1NC(=O)CSc1ccc(-c2cccnc2)nn1,-20.6% (inactive),–
C=CCNC(=O)COc1coc(CN2CCN(Cc3ccccc3)CC2)cc1=O,16.1% (inactive),–
COc1ccc(C2Sc3ccccc3NC3=C2C(=O)c2ccccc23)c(OC)c1OC (configuration not stated),–,1.84 µM (active)
Cc1ccc(C)c(NC(=O)NNC(=O)c2ccc3ccccc3c2O)c1,-26.2% (inactive),–
CCC(C)NC(=O)c1nn(C)c(=O)c2ccccc12 (configuration not stated),-8.51% (inactive),–
CC(C)N=C1CCCC1C(=S)SSC(=S)C1CCCC1=NC(C)C (configuration not stated),–,0.164 µM (active)
Cc1nnc(-c2ccc(Oc3ccc(C)c(C)c3)c([N+](=O)[O-])c2)o1,–,9.2 µM (active)
CCC1CN(CCNC(=O)c2ccsc2)Cc2cc(OC)ccc2O1 (configuration not stated),-14.3% (inactive),–
COC1C[C@@H](O[C@@H]2C(C)C(=O)OC(C)C(C)C(O)C(C)C(=O)[C@@]3(CO3)CC(C)C(OC3OC(C)CC(N(C)C)C3O)C2C)OC(C)[C@@H]1O (some centres not stated),-0.826% (inactive),–
O=C(Nn1cnnc1)c1ccc([N+](=O)[O-])cc1,-4.36% (inactive),–
Cc1ccc(-n2c(-c3ccc(Cl)cc3)n[nH]c2=S)cc1,-8.56% (inactive),–
O=C(OCC(=O)N1CCOCC1)c1ccc(N2CCOCC2)c([N+](=O)[O-])c1,-2.15% (inactive),–
COc1ccc(S(=O)(=O)NCCCCOc2ccc(Cl)cc2)cc1,–,2.06 µM (active)
CC(=O)Oc1ccc(C(=O)Nc2nccs2)cc1,-11.2% (inactive),–
CC(=O)Nc1ccc(C(=O)Nc2nc(-c3cc(C)n(Cc4ccccc4)c3C)cs2)cc1,–,14.6 µM (active)
CCOC(=O)[C@@H]1[C@H]2COc3cc(OC)ccc3[C@@H]2N2C(=O)N(c3cccc(C)c3)C(=O)[C@@]12C,-25.7% (inactive),–
COc1ccc(C2=NC3(CCCCC3)N(CC(=O)Nc3ccc(C(C)C)cc3)C2=O)cc1,–,20.6 µM (active)
CCCCCCCC[n+]1cccc(C(=O)N2c3c(nc(N)[nH]c3=O)NC(C)C2C)c1 (configuration not stated),-7.83% (inactive),–
COC(=O)[C@@H]1C[C@@]2(O)[C@@H](O)[C@@H](O)[C@@H](O)C[C@H]2N1Cc1ccc(C)s1,-22.7% (inactive),–
CCc1nnc(NC(=O)CSc2nnc(COc3ccc(C#N)cc3)n2-c2ccccc2)s1,-9.91% (inactive),–
COc1ccc(OC)c(Cc2cnc3nc(N)nc(N)c3c2C)c1,–,0.164 µM (active)

SMILES,"activity change, negative = growth inhibition",Potency
CC(=O)c1cccc(NC(=O)C2COc3ccccc3O2)c1 (configuration not stated),8.91% (inactive),–
O=C(CC1SCCNC1=O)Nc1ccc(Cl)c(Cl)c1 (configuration not stated),6.06% (inactive),–
CCc1ccc(C(=O)N2CCN(S(=O)(=O)c3sc(C(=O)O)c(C)c3C(=O)O)CC2)cc1,28% (inactive),–
CN1CCN(C(=O)/C(=C\c2cccs2)NC(=O)c2cccs2)CC1,-7.36% (inactive),–
Nc1c(Cl)cc(S(N)(=O)=O)cc1S(N)(=O)=O,-12.3% (inactive),–
C=Cn1cc[n+](CC(=O)c2ccc(OC)c(OC)c2)c1,1.29% (inactive),–
CCCNC(=O)N1CCC(c2ccc3c(c2)OCO3)CC1,5.53% (inactive),–
Cc1nnc(NC(=O)Cn2c(=O)sc3ccccc32)s1,-4.38% (inactive),–
Cc1ccc(C(=O)NCC(=O)O)cc1S(=O)(=O)N1CCCCC1,-8.3% (inactive),–
COc1ccccc1CC(NC(C)=O)C(=O)NC1CCN(C(=O)Nc2ccccc2Cl)CC1 (configuration not stated),1.02% (inactive),–
CC(C)(C)c1ccc(C(=O)NNC(=O)Cc2ccccc2)cc1,-23.1% (inactive),–
COc1ccc(C(=O)NCC(=O)N/N=C/c2ccc([N+](=O)[O-])s2)cc1OC,–,16.4 µM (active)
CC1=C(C(=O)OCc2ccccc2)C(c2ccc(C(F)(F)F)cc2)NC(=O)N1CCCCCC(=O)O (configuration not stated),-0.318% (inactive),–
COC(=O)c1sc(SC)c(S(=O)(=O)C(C)C)c1N/N=C(\C#N)S(=O)(=O)c1ccccn1,-16.8% (inactive),–
Cc1ccc(NC(=O)c2ccn(C(=O)Nc3ccccc3)n2)c(C)c1,-5.12% (inactive),–
CCc1nnc(NC(=O)c2c(O)c3c([nH]c2=O)CCCC3)s1,-24.8% (inactive),–
Cc1ccc(NC(=O)C/C(N)=N/O)cc1Cl,-5.52% (inactive),–
CCOC(=O)N1CCN(C(=O)c2ccc(CN(c3ccc(C)c(C)c3)S(C)(=O)=O)cc2)CC1,–,23.1 µM (active)
Cc1cc(=O)cc(C)[nH]1,-0.466% (inactive),–
N#Cc1c(-c2ccccc2)c(-c2ccccc2)n[nH]c1=O,-17.4% (inactive),–
Cc1ccc(NC(=O)C2CC2c2ccccc2)cc1 (configuration not stated),2.36% (inactive),–
Cn1c2ccccc2c(=O)c2c(=O)n(Cc3ccco3)c(COc3ccccc3)nc21,–,14.6 µM (active)
COCc1c(C(=O)N/N=C\c2cccnc2)nnn1-c1nonc1N,-4.54% (inactive),–
O=S(=O)(NC1CC2CCC1C2)c1ccc(Cl)cc1 (configuration not stated),-3.07% (inactive),–
CCN(CC)CCCNC(=O)Cn1cnc2sc(C)c(S(=O)(=O)N3CCN(c4ncccn4)CC3)c2c1=O,-1.58% (inactive),–
O=C(COC(=O)c1ccncc1)Nc1ccc2c(c1)OCO2,16.5% (inactive),–

SMILES,"activity change, negative = growth inhibition",Potency
CSc1ncc(Sc2ccccc2)c(C(=O)O)n1,2.57% (inactive),–
OC[C@@H]1CN(Cc2ccc3c(c2)OCO3)C[C@H](n2cnc3c(NCc4ccco4)ncnc32)O1,-9.44% (inactive),–
C#Cc1cc(N2CCN(C(=O)c3ccoc3)CC2)n2nc(-c3cccc(Cl)c3)cc2n1,–,5.8 µM (active)
O=C(NCC1CCN(Cc2ccccc2Cl)CC1)Nc1cccc(Cl)c1,–,18.4 µM (active)
O=C(NC1CCCC1)C1CCN(C(=O)Nc2cccc(Cl)c2)CC1,0.869% (inactive),–
CCN(CC)CCCNC(=O)CCc1ccccc1,-0.8% (inactive),–
O=C(Nc1ccccc1Cl)N1CCC(CN2CCCC2)CC1,-0.183% (inactive),–
N#CC(Cc1cc2ccccc2n1S(=O)(=O)c1ccccc1)OCc1ccccc1 (configuration not stated),-27.1% (inactive),–
COCCCn1c(SCC(=O)NC2CCCC2)nnc1-c1ccccc1,-0.642% (inactive),–
CN1CCN(S(=O)(=O)c2cccc(C(=O)Nc3sccc3C#N)c2)CC1,2.02% (inactive),–
O=[N+]([O-])c1cc(Br)c(O)c(/C=N/Nc2nc3ccccc3s2)c1,–,18.4 µM (active)
CC(=O)OC1CCC2(C)C(=CCC3C4CC(=O)N(O)C(=O)C4(C)CCC32)C1 (configuration not stated),–,5.17 µM (active)
O=C1CC(c2cccc(Br)c2)C2=C(CCCC2=O)N1 (configuration not stated),-15.9% (inactive),–
O=C(NCc1ccccn1)C1CCN(S(=O)(=O)c2ccc(Br)cc2)CC1,4.5% (inactive),–
c1ccc(-n2ncc(-c3nn[nH]n3)n2)cc1,-9.83% (inactive),–
COc1ccc(S(=O)(=O)NCCCc2ccccc2)cc1,-27.7% (inactive),–
O=C(Cc1ccccc1Cl)N1CCN(c2ccccn2)CC1,-9.57% (inactive),–
COC(=O)c1cc2c(N)c(C(=O)c3ccc(Cl)cc3)sc2nc1C(OC)OC,–,14.6 µM (active)
COc1ccccc1CN1CCC(CNC(=O)c2cnn(-c3cccc(Cl)c3)c2C2CCN(C(=O)OC(C)(C)C)CC2)CC1,–,5.8 µM (active)
CCOC(=O)c1sc(N)c(C#N)c1COC(=O)C1=COCCO1,-11.9% (inactive),–
COC(=O)c1ccc(Cn2c(SCC(=O)N(C)c3ccccc3)nc3ccccc32)cc1,–,23.1 µM (active)
CCOc1cc2[nH]c(=S)n(CCN3CCCCC3C)c(=O)c2cc1OCC (configuration not stated),-22.3% (inactive),–
COCCNc1nc(N)c([N+](=O)[O-])c(N2CCCCCC2)n1,-19.5% (inactive),–
Cc1noc(C)c1S(=O)(=O)N(C)C[C@H]1OCCCC[C@@H](C)Oc2ccc(NC(=O)CCCN(C)C)cc2C(=O)N([C@H](C)CO)C[C@@H]1C,-16.3% (inactive),–
CC1CC(C)CN(CCC(=O)Nc2ccc3c(c2)CCC3)C1 (configuration not stated),-21.9% (inactive),–
O=C1c2ccccc2C(=O)C1c1ccccc1F,-1.5% (inactive),–

SMILES,"activity change, negative = growth inhibition",Potency
O=C(NCC1CCCCC1)c1cc(S(=O)(=O)N2CCCCC2)ccc1N1CCOCC1,2.24% (inactive),–
O=C(Nc1ccccc1N1CCOCC1)c1csc2c1CCCC2,-4.52% (inactive),–
COc1cccc(NC(=O)c2cc(S(=O)(=O)N3CCc4ccccc43)cn2C)c1,-1.2% (inactive),–
CC(NS(=O)(=O)c1ccc(Br)cc1)C(=O)NCC1CCCO1 (configuration not stated),2.85% (inactive),–
CC(C)(C)c1ccc(/C=C2\Oc3c(ccc(O)c3CN3CCN(CCO)CC3)C2=O)cc1,-24.5% (inactive),–
CCCCCC(=O)Nc1ccc2oc(-c3ccncc3)nc2c1,-14.9% (inactive),–
Cc1cc2nc(NC(=O)c3ccc(S(=O)(=O)N4CCOCC4)cc3)sc2cc1C,2.39% (inactive),–
C/C(Cc1ccccc1)=N\NC(=O)CNC(=O)c1ccc2c(c1)OCCO2,-18% (inactive),–
COc1ccc(CCNC(=O)COC(=O)Cc2ccccc2F)cc1,-10.9% (inactive),–
CCc1ccc(C(=O)COC(=O)c2ccco2)cc1,13.7% (inactive),–
COc1cc(C2C(C(=O)Nc3ccc(F)cc3)=C(C)Nc3nc(CCCO)nn32)cc(OC)c1OC (configuration not stated),-0.287% (inactive),–
COc1ccc(-c2onc(C)c2C)cc1S(=O)(=O)NCC1CCN(Cc2cccc(F)c2)CC1,–,25.9 µM (active)
Cc1ccc(CNC(=O)CCS(=O)(=O)c2ccc3c(c2)CC(C)N3C(=O)C2CC2)o1 (configuration not stated),–,25.9 µM (active)
O=C(CSc1nc2ccccc2c(=O)n1-c1ccc(F)cc1)NC1CC1,16.1% (inactive),–
CC1Cn2c(nnc2-c2cccs2)S1 (configuration not stated),-6.14% (inactive),–
O=C(NC1CCC(O)CC1)c1ccccc1OCc1ccc(F)cc1 (configuration not stated),9.54% (inactive),–
CCc1ccc(-c2cc3c(=O)n(CC(=O)NCCCN4CCN(Cc5ccccc5)CC4)nc(C)n3n2)cc1,–,16.4 µM (active)
CSc1ncccc1C(=O)NCC(c1ccco1)N1CCCCC1 (configuration not stated),-2.23% (inactive),–
Cc1oc2c(F)c(F)c(F)c(F)c2c1S(=O)(=O)Nc1cccc(C(F)(F)F)c1,–,20.6 µM (active)
O=C(Nc1ccc(F)c([N+](=O)[O-])c1)C1CCCO1 (configuration not stated),-22.9% (inactive),–
COc1ccccc1-n1c(SCC(=O)Nc2cccc(C(=O)O)c2)nnc1-c1ccccc1O,-7.49% (inactive),–
COc1c(C(=O)N2CCCC2)ccc2ccccc12,-25.1% (inactive),–
CC1CCN(S(=O)(=O)c2ccc3c(c2)n(C)c(=O)n3C)CC1,9.76% (inactive),–
Cc1cccc(CC2(O)C(=O)Nc3ccccc32)n1 (configuration not stated),-14.3% (inactive),–
